Compounds with a hit are over-represented: about 4.1% of the library has one in this group of screens.
NSD2 HMT inh = NSD2 (human) methyltransferase inhibition; O96028; NSD2 peptide methylation, AlphaScreen, 120 min; inhibition, % at 12.5 µM; 0.54% of 310,000 active; AID 743445; in the data active means inhibition above about 50%
CFTR F508del cor = correctors of CFTR F508del function in bronchial epithelial cells; CFBE cells, YFP halide quenching; stimulated with forskolin plus potentiator P3; % fluorescence drop versus neutral controls; 0.36% of 350,000 active; activity (quench increase), % at 7.58 µM;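 active means mean added fluorescence quench of at least 8% versus neutral control, with both replicates also reaching 8%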;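 further: cells transiently co-express mutant CFTR-F508del with the halide-sensitive YFP; corrector assay measuring rescue of mutant channel to the surface after 24 h compound exposure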
PglD inh = PglD (C. jejuni) enzyme inhibition. purified PglD enzyme, DTNB colorimetric CoA detection. inhibition, % at 12.5 µM. 0.098% of 360,000 active; in the data active means inhibition above about 16%, passing the limit was not always enough
CASP6 VEID inh = inhibitors of human caspase-6. inhibition, % at 12.5 µM. purified caspase-6, Z-VEID-R110 cleavage fluorescence. 0.53% of 350,000 active. P55212;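 active means mean inhibition across replicates at least about 35%, with every replicate also reaching that limit, limit read from the data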;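 further: 0% = median of neutral control wells and 100% = no fluorescence left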
Target sequence (P55212 24-179 limits assumed): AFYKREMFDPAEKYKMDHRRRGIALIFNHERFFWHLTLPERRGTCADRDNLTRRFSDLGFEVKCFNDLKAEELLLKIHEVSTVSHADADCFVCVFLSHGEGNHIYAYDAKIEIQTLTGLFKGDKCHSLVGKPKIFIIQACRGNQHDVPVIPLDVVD
Target sequence (P55212 194-293 limits assumed): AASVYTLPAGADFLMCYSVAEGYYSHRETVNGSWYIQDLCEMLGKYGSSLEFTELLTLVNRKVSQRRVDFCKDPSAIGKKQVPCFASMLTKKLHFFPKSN
HIV Env fusion = blocks HIV Env-driven cell-cell fusion; 1.1% of 360,000 active; inhibition, % at 12.3 µM; HeLa-JRFL Env/CEM21 cell fusion, luciferase;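 active means mean replicate inhibition score of at least 50 and every replicate individually at or above 50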;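 further: 0% = plate neutral controls and 100% = maraviroc near 300 nM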
ALR inh = blocks human ALR sulfhydryl oxidase activity | inhibition, % (test concentration not listed) | 3.8% of 290,000 active | purified ALR, DTT oxidation, H2O2 HRP-luminol luminescence;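 active means mean replicate inhibition above about 79%, with every replicate also reaching it, limit read from the data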
Target sequence (P55789 whole entry, looked up): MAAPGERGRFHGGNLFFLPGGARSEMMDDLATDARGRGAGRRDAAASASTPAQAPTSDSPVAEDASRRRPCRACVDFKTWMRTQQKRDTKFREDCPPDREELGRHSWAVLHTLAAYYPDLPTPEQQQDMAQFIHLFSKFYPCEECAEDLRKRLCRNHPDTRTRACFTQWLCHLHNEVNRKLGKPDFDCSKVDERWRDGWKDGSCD
* hit, by the source's call; i = inactive; / = no result given; [ ] = another dose, or the depositor's remark.

SMILES	NSD2 HMT inh	CFTR F508del cor	PglD inh	CASP6 VEID inh	HIV Env fusion	ALR inh
CN(C)S(=O)(=O)c1cccc(N=c2scc(-c3ccc4c(c3)NC(=O)CO4)n2CC2CCCO2)c1 (stereo unspecified)	4.6	/	-8.9	/	/	-5.8
COc1ccc(S(=O)(=O)Cc2ccc(C(=O)N3CCN(c4ccccc4F)CC3)o2)cc1	/	2.5	-0.5	3.0	-24.0	13.1
COc1ccccc1S(=O)(=O)Cc1ccc(C(=O)N2CCCC2)o1	/	0.8	-0.1	0.3	-45.4	93.4*
O=C(C[C@@H]1CC[C@H]2[C@@H](COC[C@@H](O)CN2C(=O)c2ccccc2F)O1)N1CCOCC1	/	1.3	-0.6	1.3	/	/
C/C(=N\NC(=O)c1ccccc1C)c1cccc([N+](=O)[O-])c1	-3.6	/	0.9	/	2.3	-17.9
CC(C)CC#Cc1cnc2c(c1)C(=O)N([C@H](C)CO)C[C@H](C)[C@H](CN(C)Cc1cccc(F)c1)O2	/	-0.4	-1.3	0.5	3.9[16.7 µM]	/
O=C(CC1CC1)Nc1ccc2c(c1)[C@H]1C[C@@H](CC(=O)N3CCOCC3)O[C@@H](CO)[C@H]1O2	/	-0.1	12.9	/	9.9[16.7 µM]	/
COc1ccc(-c2csc(NC(=S)NC(=O)/C=C/c3ccco3)n2)cc1Br	1.0	9.4*	-1.8	0.9	-225.7	-1.4
COc1ccc(Cn2ccnc2)cc1Br	1.5	/	7.2	/	-125.1	5.4
CC(C)CN(C(=O)COC(=O)/C=C/c1ccccc1)C1CCS(=O)(=O)C1 (stereo unspecified)	1.8	2.2	1.6	39.0*	-6.1	-0.5
Cc1cc(NC(=O)C(C)SCC(=O)Nc2cc(C(F)(F)F)ccc2N2CCCCC2)no1 (stereo unspecified)	1.5	2.3	0.5	3.1	74.5*	-19.7
O=C(C1CCN(S(=O)(=O)c2cccc3cccnc23)CC1)N1CCN(C2CCCC2)CC1	/	-2.0	1.6	-0.6	-6.6	82.2*
CC(NC(=O)CN1c2cccc3cccc(c23)S1(=O)=O)c1ccc(S(N)(=O)=O)cc1 (stereo unspecified)	2.8	0.7	-2.8	55.8*	-0.8	-19.0
CC1(C)Cc2cccc(Oc3cc(NN4CCCCC4)c([N+](=O)[O-])cc3[N+](=O)[O-])c2O1	/	-2.0	-3.7	1.7	71.7*	2.5
CCOc1ccc(NS(=O)(=O)c2ccc(C(=O)N(C)CCc3ccc(OC)c(OC)c3)cc2)cc1	1.1	3.1	7.7	0.6	88.7*	1.3
CN(C)C(=O)[C@H]1[C@H](CO)[C@H]2Cn3c(ccc(-c4ccccc4F)c3=O)[C@@H]1N2C(=O)c1ccccc1	/	/	-1.0	-0.1	/	/
CCOc1ccc(N2C(=O)CC(N3CCc4ccccc43)C2=O)cc1 (stereo unspecified)	1.2	/	-1.4	/	-76.0	10.2
CC1CC(C)CN(C(=O)/C=C/c2ccc(S(=O)(=O)N3CCOCC3)cc2)C1 (stereo unspecified)	-0.7	8.4*	-1.1	-1.1	-2.9	-13.7
O=C(NCc1ccco1)C1CCN(S(=O)(=O)c2cccc3cccnc23)CC1	/	0.6	-2.2	2.8	2.0	7.6
Cc1ccc(NC2CCCN(C(=O)CSc3ccncc3)C2)cc1C (stereo unspecified)	2.1	-0.1	4.5	-4.4	2.4	98.2*
CCn1ncc(C2=NOC(C(=O)Nc3ccc(C)cc3)C2)c1C (stereo unspecified)	-0.9	/	/	/	42.0*	-6.3
CC(c1nc2ccccc2c(=O)[nH]1)N(C)CCOc1ccc(Cl)cc1 (stereo unspecified)	0.1	-0.3	3.8	0.1	97.4*	-4.1
C[C@H](O)C#Cc1ccc2c(c1)O[C@@H](CN(C)CC1CCOCC1)[C@@H](C)CN([C@@H](C)CO)S2(=O)=O	/	-2.0	-3.5	/	14.0[16.7 µM]	/
C[C@@H]1CN([C@H](C)CO)C(=O)c2cc(NC(=O)Nc3ccccc3)ccc2O[C@H]1CN(C)Cc1ccc(Oc2ccccc2)cc1	/	-0.2	1.0	-0.7	10.2[16.7 µM]	/
Cc1ccc(CN2CCN(/N=C/c3cccnc3)CC2)cc1	3.7	/	3.8	/	4.3	/
SMILES	NSD2 HMT inh	CFTR F508del cor	PglD inh	CASP6 VEID inh	HIV Env fusion	ALR inh
Cc1c(O)ccc2c(CN3CCN(Cc4ccccc4)CC3)cc(=O)oc12	1.5	-1.2	-6.9	0.7	10.5	/
CC(C)NC(=O)N(C)C[C@H]1Oc2c(NC(=O)C3CCOCC3)cccc2C(=O)N([C@@H](C)CO)C[C@@H]1C	/	-1.9	6.0	-1.2	-25.1[16.7 µM]	/
CC(C)NC(=O)N(C)C[C@H]1Oc2ccc(NC(=O)CCCCCC(=O)Nc3ccccc3N)cc2CC(=O)N([C@@H](C)CO)C[C@@H]1C	/	-1.9	2.5	-0.3	1.5[16.7 µM]	/
N#Cc1nc(NCC(F)F)nc(Nc2cc(F)cc(F)c2)n1	/	8.0*	4.1	/	-59.9	-0.8
COc1ccc(NC(=O)N(C)C[C@@H]2Oc3ncc(-c4cccnc4)cc3C(=O)N([C@H](C)CO)C[C@@H]2C)cc1	/	-1.2	0.9	-3.3	3.9[16.7 µM]	/
O=C(COc1ccccc1)Nc1cccc(-c2nn[nH]n2)c1	14.8	2.0	7.0	8.6	-15.4	98.8*
C[C@@H]1CN([C@@H](C)CO)C(=O)c2cc(NC(=O)Nc3ccc4c(c3)OCO4)ccc2O[C@@H](C)CCCCO[C@H]1CN(C)C(=O)c1ccccc1	/	0.9	0.0	-4.3	26.7[16.7 µM]	/
Cn1cnc([N+](=O)[O-])c1Sc1ccc(C(C)(C)C)cc1	1.3	0.7	10.1	0.6	6.9	-2.4
CCc1c(O)nc(SCC(=O)Nc2ccccc2)n(-c2ccccc2)c1=O	/	-2.2	-3.5	2.9	/	98.9*
COc1ccccc1N1CCN(/N=C\c2sccc2C)CC1	32.8	0.0	/	0.3	-24.9	94.7*
CCCC(=O)Nc1ccc2c(c1)OC[C@H](C)N(CCC(F)(F)F)C[C@@H](C)[C@@H](OC)CN(C)C2=O	/	0.4	-0.1	-0.1	-10.5[16.7 µM]	/
C[C@@H]1CN([C@@H](C)CO)C(=O)c2cc(C#Cc3ccccc3F)cnc2O[C@@H]1CN(C)S(=O)(=O)c1ccccc1F	/	-5.9	0.5	2.1	56.2*[16.7 µM]	/
COC(=O)[C@@H]1[C@@H](CO)[C@@H]2Cn3c(cccc3=O)[C@@H]2N1CC1CCOCC1	/	/	0.2	73.8*	-1.9[16.7 µM]	/
c1cnc2ccc(C(c3nnnn3C3CCCCC3)N3CCN(C4CCCCC4)CC3)cc2c1 (stereo unspecified)	/	/	-2.7	/	-33.0	-4.3
Cc1[nH]nc(-c2ccc(O)cc2O)c1Oc1ccccc1	2.6	4.6	-0.4	1.1	/	98.4*
CCCC#Cc1ccc2c(c1)O[C@@H](CN(C)C(=O)C1CCCCC1)[C@H](C)CN([C@@H](C)CO)S2(=O)=O	/	-1.5	/	/	36.6[16.7 µM]	/
O=C(CSc1nnc(-c2ccco2)o1)c1ccc(F)c(F)c1	-1.2	/	0.0	/	17.7	28.0
COc1cc2nc(NC(=O)c3ccccc3)[nH]c(=O)c2cc1OC	1.9	/	7.2	/	-38.1	-0.7
O=C1[C@H](Cc2ccccc2)CCn2cc(nn2)COCC2CCCN12 (stereo partly specified)	/	/	/	-3.9	-28.1[16.7 µM]	/
O=C(Nc1ccccc1N1CCCC1)c1cccc(Cl)c1Cl	1.7	3.5	/	-5.0	12.6	98.3*
Cc1nnc2sc(SCC(=O)Nc3ccc(Br)cc3)nn2c1=O	-0.2	-0.3	/	-0.9	-3.0	97.3*
O=C1/C(=C/c2cccc([N+](=O)[O-])c2)CSc2ccc(Cl)cc21	-0.8	3.3	/	0.8	61.5*	-10.1
CC(=O)N1CCc2c(sc(NC(=O)Cc3ccccc3)c2C(N)=O)C1	/	-0.5	-1.9	66.8*	-3.7	-23.0
COc1ccc(OC)c(-c2nnc3n2N=C(c2ccc(OC)c(OC)c2)CS3)c1	/	9.5*	2.3	6.0	i	-2.7

Screening results as filed in PubChem.
